# Measured values: the supplement of paper PMC9446081
# Hit rate of the full screen: of about 39,000 compounds, about 220 (0.56%) showed activity. The sample as a whole holds a higher share of actives than the screen did. Unmarked numbers belong to inactive results.
# Tested on: Escherichia coli K-12 BW25113
# Experiment: relative growth (OD600 normalised to plate interquartile mean) (fraction); higher = less growth inhibition, active = 0.2 or less
# Conditions: 50 µM; LB; incubation time: overnight (16-24 h)
# 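Also: Wild-type cells incubated without shaking, value is the mean of two biological replicates.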
row,SMILES,relative growth
1,C[C@H]1CN([C@@H](C)CO)C(=O)c2cc(-c3ccncc3)cnc2O[C@H]1CN(C)S(=O)(=O)c1ccccc1,1.01
2,CCCCC(O)c1ccccc1 (centres undefined),0.973
3,COc1ccc(CN(C)C[C@H]2OCCCC[C@H](C)Oc3ccc(NC(=O)Nc4ccc(OC)cc4)cc3C(=O)N([C@@H](C)CO)C[C@H]2C)cc1,0.901
4,CON=C(C(=O)NC1C(=O)N2C(C(=O)[O-])=C(CSc3nc(=O)c([O-])nn3C)CSC12)c1csc(N)n1.O.O.O.[Na+].[Na+] (centres undefined),0.0494 (active)
5,Cc1ccc(S(=O)(=O)N[C@@H]2C=C[C@H](CC(=O)NCCN3CCCCC3)O[C@@H]2CO)cc1,1.01
6,COc1ccc(NC(=O)N(C)C[C@H]2Oc3c(NS(=O)(=O)c4c(C)noc4C)cccc3C(=O)N([C@H](C)CO)C[C@H]2C)cc1,0.994
7,COc1ccc(S(=O)(=O)N(C)C[C@@H]2OCCCC[C@H](C)Oc3ccc(NC(=O)Nc4cccc5ccccc45)cc3C(=O)N([C@H](C)CO)C[C@H]2C)cc1,0.966
8,O=C(CCCCCC(=O)N/N=C/[C@H](O)[C@@H](O)[C@H](O[C@@H]1O[C@H](CO)[C@H](O)[C@H](O)[C@H]1O)[C@H](O)CO)NO,1.01
9,Cc1ccc(S(=O)(=O)Nc2ccc3c(c2)C(=O)N([C@@H](C)CO)C[C@@H](C)[C@H](CN(C)C(=O)Cc2ccccc2)OCCCC[C@@H](C)O3)cc1,1.01
10,C[C@@H]1CCCCO[C@H](CN(C)S(=O)(=O)c2ccc(Cl)cc2)[C@@H](C)CN([C@H](C)CO)C(=O)c2cc(NC(=O)c3ccncc3)ccc2O1,1.01
11,C[C@@H]1CN([C@H](C)CO)S(=O)(=O)c2ccc(C#CC3(O)CCCC3)cc2O[C@H]1CN(C)C(=O)Nc1cccc(F)c1,1
12,C=CCC[C@H](Cc1ccc(F)cc1)C(=O)O[C@@H](CNC(=O)[C@@H](CC=C)CC(=O)N(CCO)Cc1ccccc1)c1ccccc1,1.07
13,CO[C@H]1/C=C\O[C@@]2(C)Oc3c(C)c(O)c4c(c3C2=O)[C@]2(C=C(NC(=O)/C(C)=C\C=C/[C@@H](C)[C@@H](O)[C@@H](C)[C@@H](O)[C@@H](C)[C@@H](OC(C)=O)[C@@H]1C)C4=O)OCC(=O)O2,0.905
14,CC1=C(C(=O)O)N2C(=O)[C@@H](NC(=O)[C@H](N)C3=CCC=CC3)[C@H]2SC1,1.03
15,Cc1noc(C)c1S(=O)(=O)Nc1ccc2c(c1)CC(=O)N([C@H](C)CO)C[C@H](C)[C@H](CN(C)S(=O)(=O)c1c(C)noc1C)O2,1.01
16,C[C@H](CO)N1C[C@H](C)[C@H](CN(C)C(=O)Nc2ccc(F)cc2)OCCCC[C@H](C)Oc2ccc(NC(=O)C3CCOCC3)cc2C1=O,0.981
17,COCCc1nc2c([nH]1)c(=O)n(C)c(=O)n2C,0.97
18,CS(=O)(=O)c1ccc(C(O)C(CO)NC(=O)C(Cl)Cl)cc1 (centres undefined),0.375
19,COc1ccc(CN(C)C[C@H]2OCCCC[C@H](C)Oc3ccc(NS(=O)(=O)c4ccc(C)cc4)cc3C(=O)N([C@@H](C)CO)C[C@@H]2C)cc1,0.982
20,C[C@H](CO)N1C[C@H](C)[C@@H](CN(C)Cc2ccc3c(c2)OCO3)Oc2c(NC(=O)c3cnccn3)cccc2C1=O,0.969
21,O=c1nc[nH]c2n[nH]cc12,1.03
22,Cc1noc(C)c1NC(=O)Nc1ccc2c(c1)C(=O)N([C@H](C)CO)C[C@@H](C)[C@H](CN(C)S(=O)(=O)c1cccs1)OCCCC[C@H](C)O2,0.988

row,SMILES,relative growth
1,C[C@@H]1CN([C@H](C)CO)C(=O)c2cc(NS(=O)(=O)c3ccc(F)cc3)ccc2O[C@@H](C)CCCCO[C@@H]1CN(C)C(=O)C1CCCCC1,0.993
2,CC(=O)OCC1=C(C(=O)[O-])N2C(=O)C(NC(=O)Cc3cccs3)C2SC1.[Na+] (centres undefined),0.0435 (active)
3,Cc1noc(C)c1S(=O)(=O)N(C)C[C@H]1Oc2c(NC(=O)C3CCCCC3)cccc2C(=O)N([C@@H](C)CO)C[C@H]1C,1.01
4,C/C=C\C1=C(C(=O)O)N2C(=O)[C@H](NC(=O)[C@@H](N)c3ccc(O)cc3)[C@@H]2SC1,0.912
5,C[C@@H]1CN([C@H](C)CO)C(=O)c2cccc(NS(C)(=O)=O)c2O[C@H]1CN(C)C(=O)NC1CCCCC1,1.01
6,C[C@H](NC(=O)[C@@H](Cc1ccc2ccccc2c1)NC(=O)[C@@H](C)N)C(=O)N[C@@H](Cc1c[nH]c2ccccc12)C(=O)N[C@H](Cc1ccccc1)C(=O)N[C@@H](CCCCN)C(N)=O,0.98
7,C[C@@H](O)[C@H]1C(=O)N2C(C(=O)O)=C(SCCNC=N)C[C@H]12,1.01
8,CCC(=O)Nc1ccc(Cl)cc1,1
9,OC[C@H]1O[C@H](n2nnc3ccccc32)[C@@H](O)[C@@H](O)[C@@H]1O,0.989
10,Cc1ccc(S(=O)(=O)Nc2ccc3c(c2)CC(=O)N([C@@H](C)CO)C[C@@H](C)[C@H](CN(C)CC2CC2)O3)cc1,1.02
11,C=CC1=C(C(=O)O)N2C(=O)C(NC(=O)C(=NOCC(=O)O)c3csc(N)n3)C2SC1 (centres undefined),1.01
12,C[C@H]1CN([C@@H](C)CO)S(=O)(=O)c2ccc(C3=CCCCC3)cc2O[C@H]1CN(C)Cc1cncnc1,1.02
13,COC1(NC(=O)Cc2cccs2)C(=O)N2C(C(=O)[O-])=C(COC(N)=O)CSC21.[Na+] (centres undefined),0.0688 (active)
14,CCOC(=O)Cn1cc(F)c(=O)[nH]c1=O,1.06
15,C[C@@H]1CN([C@H](C)CO)C(=O)c2cc(NC(=O)Nc3cccc4ccccc34)ccc2O[C@@H]1CN(C)C(=O)NC1CCCCC1,1
16,NCCC(O)C(=O)NC1CC(N)C(OC2OC(CN)C(O)C(O)C2O)C(O)C1OC1OC(CO)C(O)C(N)C1O.O (centres undefined),0.0465 (active)
17,C[C@@H]1CN([C@H](C)CO)C(=O)c2cc(NC(=O)Nc3ccc(C(F)(F)F)cc3)ccc2O[C@@H]1CN(C)Cc1ccc(-c2ccccc2)cc1,0.996
18,CCn1nc(C(=O)O)c(=O)c2cc3c(cc21)OCO3,0.0537 (active)
19,NCC1OC(OC2C(N)CC(N)C(OC3OC(CO)C(O)C(N)C3O)C2O)C(N)CC1O (centres undefined),0.0445 (active)
20,Cc1noc(C)c1NC(=O)N(C)C[C@H]1Oc2c(NC(=O)C3CC3)cccc2C(=O)N([C@H](C)CO)C[C@@H]1C,1
21,CN(C)[C@@H]1C(=O)[C@@H](C(N)=O)C(=O)[C@@]2(O)C(=O)[C@@H]3C(=O)c4c(O)c(NC(=O)CN5CCCC5)cc(F)c4C[C@H]3C[C@@H]12,0.0357 (active)
22,CCc1nc2ccc(C(=O)Nc3cccc(OC)c3)cn2c1N(CC)Cc1cccc(Br)c1,1.01
